# Compound activity deposited in PubChem by several laboratories.
# KLF5 inhibitor = kruppel-like factor 5 inhibition; DLD-1 KLF5 promoter-luciferase reporter, luminescence; inhibition, % at 5 µM; 290,000 tested, 0.23% active; AID 1700;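 active = inhibition above a per-plate limit of that plate's mean compound inhibition plus 3 SD, cut at about 60% in these data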;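 also: 0% = DMSO wells and 100% = LY294002 at 200 µM; higher means less KLF5 promoter-driven luciferase light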
# APP transl inh = APP translation inhibition; SH-SY5Y APP 5'UTR-luciferase reporter, luminescence; inhibition, % at 2 µM; 190,000 tested, 0.82% active; AID 1285;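 active = inhibition above a set limit, derived from the sample mean plus 3 SD, cut at about 45% in these data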
# IEC-6 cytotox = kills IEC-6 intestinal cells in KLF5 counter-screen; inhibition, % at 5 µM; 290,000 tested, 0.78% active; IEC-6 cytotoxicity, luminescence viability; AID 1825;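 also: 0% = plate median of test compound wells and 100% = cytotoxic reference compound wells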
# BaF3 tox = counter-screen for JAK2V617F inhibitors: parental Ba/F3 viability inhibitors; CellTiter-Glo ATP luminescence; inhibition, % at 5.6 µM; 220,000 tested, 1.1% active;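 active = inhibition above a per-campaign cutoff, the mean inhibition of all tested compounds plus 3 SD, cut at about 27% in these data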;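 also: 0% = DMSO wells and 100% = JAK Inhibitor I control wells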
# aSyn UTR inh = 5' untranslated region of α-synuclein, MLPCN primary screen; alpha-synuclein 5'UTR reporter, inhibitor activity; inhibition, % (tested at 7.5 µM); 300,000 tested, 0.82% active; in the data active = inhibition above about 60%;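 also: H4 neuroglioblastoma cells stably carrying SNCA 5'UTR luciferase fusion; 0% = DMSO wells and 100% = positive control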
# Ba/F3 V617F tox = loss of viability in JAK2V617F-driven Ba/F3 cells | AID 1446 | inhibition, % at 5.6 µM | 220,000 tested, 1.1% active | Ba/F3 EpoR-JAK2V617F viability, ATP luminescence;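 active = inhibition above the campaign mean plus 3 SD over all tested compounds, cut at about 24% in these data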;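 also: cytokine-independent growth of Ba/F3 cells driven by EpoR plus mutant JAK2; 0% = DMSO-treated cells and 100% = JAK inhibitor I control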
# IEC-6 cytotox cf = confirmation of cytotoxic compounds in rat IEC-6 intestinal epithelial cells; shares compounds with IEC-6 cytotox; IEC-6 rat intestinal epithelial viability, luminescence; inhibition, % at 5 µM; 1,900 tested, 63% active;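 also: 0% = vehicle and 100% = reference cytotoxic drug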
# An asterisk follows results filed as active; ? = inconclusive; . = no result shown. Compounds with a hit are over-represented: about 2.2% of the library has one in this group of screens. Rule as the data show it, unless noted: active = inhibition above about 22%; inactive = the rest.
SMILES,KLF5 inhibitor,APP transl inh,IEC-6 cytotox,BaF3 tox,aSyn UTR inh,Ba/F3 V617F tox,IEC-6 cytotox cf
CCOC(=O)c1ccc(NC(=O)c2nc(S(=O)(=O)Cc3ccccc3)ncc2Cl)cc1,23,.,50*,.,?,.,16
N=c1sccn1CC(=O)Nc1cc(S(=O)(=O)N2CCCCC2)ccc1Cl,0,.,-4,1,3,-5,.
CCOCCCN(C)C1CCN(C(=O)c2oc3ccccc3c2NC(=O)c2cccc([N+](=O)[O-])c2)CC1,-25,.,1,.,0,.,.
CCc1nnc(NC(=O)c2nc(S(=O)(=O)Cc3cccc(C)c3)ncc2Cl)s1,15,.,41*,.,-114,.,6
Cc1nnc(N/N=C/c2cc(C)n(-c3ccc(F)cc3)c2C)n1N,-12,2,99*,5,-1,2,-4
CNc1nc(Cl)c(SC)c(NCc2ccc(F)cc2)n1,0,.,0,.,29,.,.
CC(NC(=O)CN(C)S(=O)(=O)c1cccc2nsnc12)c1ccccc1 (stereo not given),-14,.,-2,.,-12,.,.
NC(=O)c1ccc(CN2CCc3ccccc3C2)cc1,-6,.,3,.,1,.,.
O=C(CSc1nnnn1C1CC2CCC1C2)Nc1ccnc2ccccc12 (stereo not given),21,17,36*,63*,.,68*,16
COc1ccc(C/C(C)=N\NC(=O)c2cn(C)c3ccccc23)cc1OC,41,.,31*,10,14,18,-9
COc1ccc(NC(=O)C(=O)c2cn(CC(=O)N3CCCC3)c3ccccc23)cc1,59,.,93*,.,105*,.,66*
COc1ccc(CNc2nc3ccccc3s2)cc1OC,-69,.,-2,.,-141,.,.
CC(=O)Nc1ccc2nc(NC(=O)c3ccc([N+](=O)[O-])o3)sc2c1,-32,.,56*,.,-100,.,13
O=C(Nc1ccc(N2CCOCC2)cc1)c1ccc([N+](=O)[O-])o1,10,.,79*,.,-103,.,25*
CN(Cc1ccccc1)Cc1nc2c(c(=O)n(C)c(=O)n2C)n1CCc1ccccc1,-1,-1,0,1,-12,-4,.
C=CCn1c(O)c(N=NC(=S)Nc2cccc(OC)c2)c2ccccc21,-8,35,8,2,50,-4,.
COc1ccc(NC(=O)C2(S(=O)(=O)c3ccc(C)cc3)CC2)cc1,-13,.,-9,.,4,.,.
Cc1cc(=O)[nH]c(N/N=C/c2ccccc2C(F)(F)F)n1,12,-23,5,0,-43,3,.
Cc1cccc(C(=O)NNC(=O)C23CC4CC(CC(C4)C2)C3)c1O,-21,.,37*,.,-15,.,5
O=C(Nc1ccc(N2CCCCCC2)cc1)c1ccccc1Cl,-139,-107,11,3,-252,9,.
CC(=O)N1CCc2cc(Br)cc(S(=O)(=O)N3CCC(C(=O)O)CC3)c21,2,.,4,.,9,.,.
COc1ccccc1NC(=O)c1ccc(NC(=O)Cc2n[nH]c(=O)c3ccccc23)cc1,-5,.,25*,-7,54,6,17
Cc1ccc(S(=O)(=O)Nc2ccccc2-c2ccccc2)cc1,54,90*,55*,71*,?,69*,51*
CC(=O)c1cccc(NC(=O)Nc2nc(C)cc(C)n2)c1,-226,.,-4,.,-85,.,.
CCCCNC(=O)c1ccc2c(c1)C(=O)N(Cc1ccncc1)C2=O,-26,.,-4,.,12,.,.
SMILES,KLF5 inhibitor,APP transl inh,IEC-6 cytotox,BaF3 tox,aSyn UTR inh,Ba/F3 V617F tox,IEC-6 cytotox cf
N#CC1=C(N)Oc2cc(N)ccc2C1c1cccc(F)c1 (stereo not given),38,.,51*,.,-137,.,42*
O=C1C(=O)N(CCS(=O)(=O)c2ccccc2)c2ccc(Cl)cc21,-15,.,40*,.,-27,.,4
Oc1ccc(CCNc2ncnc3ccc(Cl)cc23)cc1,42,.,23*,.,-14,.,10
O=C(Nn1cc(C(=O)Nc2ccccc2F)c2ccccc2c1=O)c1cnccn1,27,13,52*,2,19,6,12
Cn1c(=O)c2c(nc(NCc3cccnc3)n2Cc2cccc(C(F)(F)F)c2)n(C)c1=O,9,-11,25*,53*,10,53*,25*
COc1ccccc1NC(=O)c1nnn(CC(=O)Nc2ccccc2)c1N,-10,-9,5,9,-1,4,.
CC(C)c1ccc(-c2csc3ncnc(N4CCN(C)CC4)c23)cc1,-14,.,-7,.,11,.,.
N=c1ccn2c(n1)O[C@H]1[C@H](O)[C@@H](CO)O[C@H]12,6,.,92*,.,57,.,74*
CCOc1ccc(CCNC(=O)Cc2ccc(NC(=O)C3=C(C)OCCS3)cc2)cc1,-31,.,3,.,-56,.,.
CCN(CC)C(=O)c1[nH]cnc1C(=O)NCC(=O)OCc1ccccc1,-7,.,-3,.,3,.,.
Cn1cc(CN2CCC(C(=O)Nc3ccc(Oc4ccccc4F)cc3)CC2)cn1,-32,.,-3,.,15,.,.
CCCOc1ccc(C(=O)NNC(=S)NC(=O)c2ccccc2)cc1,19,.,37*,.,80*,.,18
Cc1ccc(Cc2cnc(NC(=O)c3cccs3)s2)cc1,-173,-170,1,-4,-91,-1,.
Cc1cccn2c(NC(=O)c3ccccc3F)c(-c3ccccc3)nc12,-11,.,-7,.,-2,.,.
CC(=O)/C(C#N)=C1\NC(=O)C(Cc2ccc(F)cc2)S1 (stereo not given),-12,.,72*,2,-12,3,48*
COc1ccc(-c2cc(C(=O)NCCCn3ccnc3)c3ccccc3n2)c(OC)c1,-18,.,6,.,-13,.,.
COc1cc(/C=N/Nc2snc(SC)c2C#N)cc(OC)c1OC,-6,8,26*,5,9,4,49*
C/C(=N/Nc1ccc([N+](=O)[O-])cc1)c1c[nH]c2ccccc12,-20,.,24*,.,-171,.,22*
Cc1ccc(-n2c(Cl)c(Cl)nc(Cl)c2=O)cc1,21,97*,41*,58*,.,96*,40*
COc1ccc(-n2c(C)cc(/C=N/Nc3nnc(C)n3N)c2C)cc1,11,-4,100*,5,24,16,-4
O=C(Nc1ccc(N2CCN(C(=O)c3cccs3)CC2)cc1)c1ccco1,-9,.,0,.,-11,.,.
CC1(c2ccc(Cl)cc2)NC(=O)N(CC(=O)N2CCN(S(=O)(=O)c3ccccc3)CC2)C1=O (stereo not given),.,.,.,.,5,.,.
CCn1ncc(C2=NOC(C(=O)NCc3ccccc3)C2)c1C (stereo not given),52,72*,66*,78*,26,80*,57*
CSc1nnc2c3ccccc3n(CCc3ccccc3)c2n1,-39,22,46*,2,14,-1,42*
CCC(C)(O)c1[nH]c2ccc(C(F)(F)F)cc2c1C (stereo not given),-49,.,5,.,-4,.,.
Cc1cc(NC(=O)CCC(=O)N(CC(=O)NCC2CCCO2)c2cccc(F)c2)no1 (stereo not given),-3,.,0,.,3,.,.
Cc1ccc2[nH]c3c(c2c1)CCCC3NC(=O)CCl (stereo not given),43,.,56*,.,15,.,60*
C=CCNC(=O)CN1CCC(NC(=O)c2ccco2)CC1,-7,17,-1,1,-14,-1,.
